Bioassay records deposited in PubChem BioAssay by National Center for Advancing Translational Sciences (NCATS).
12-hLO inh = qHTS Assay for Inhibitors of 12-hLO (12-human lipoxygenase). purified 12-hLO, xylenol orange hydroperoxide absorbance. AID 1452, 2008. Potency, µM (titrated, usually from 57.1 µM), without a hit: top-dose activity change, negative = inhibition, hits mostly inhibitors. actives 0.12% (n = 150,000). Polyunsaturated fatty acid lipoxygenase ALOX12 (Homo sapiens), P18054; note: potency is the fitted concentration of half-maximal effect; nearly all actives have a fitted effect of over 55% in size
Target sequence (P18054 whole entry, looked up): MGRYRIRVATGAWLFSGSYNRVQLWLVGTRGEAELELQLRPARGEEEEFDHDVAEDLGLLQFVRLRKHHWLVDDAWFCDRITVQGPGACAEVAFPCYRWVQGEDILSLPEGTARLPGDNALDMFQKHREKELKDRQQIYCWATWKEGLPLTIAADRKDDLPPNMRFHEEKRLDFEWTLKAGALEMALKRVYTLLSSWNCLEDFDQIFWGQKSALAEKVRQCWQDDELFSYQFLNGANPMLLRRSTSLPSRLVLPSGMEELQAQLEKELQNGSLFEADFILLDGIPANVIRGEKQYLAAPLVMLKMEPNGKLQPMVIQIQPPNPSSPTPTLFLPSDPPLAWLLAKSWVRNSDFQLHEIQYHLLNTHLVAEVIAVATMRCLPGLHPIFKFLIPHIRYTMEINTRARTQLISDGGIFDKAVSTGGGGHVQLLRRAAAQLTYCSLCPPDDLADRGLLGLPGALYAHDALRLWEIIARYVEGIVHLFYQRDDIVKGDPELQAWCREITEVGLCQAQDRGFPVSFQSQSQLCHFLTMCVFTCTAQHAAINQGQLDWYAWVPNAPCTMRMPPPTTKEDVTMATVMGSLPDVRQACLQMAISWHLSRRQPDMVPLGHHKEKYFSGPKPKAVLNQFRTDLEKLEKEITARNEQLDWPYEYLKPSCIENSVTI
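Xylenol orange chromogenic assay: hydroperoxide from 12hLO oxidises Fe(II), giving red-shifted Fe(III)-XO absorbance. Conditions: 150 nM enzyme, 40 uM arachidonic acid, 25 mM Hepes pH 7.0, 0.01% Triton X-100, 30 min, room temperature.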
15-hLO-2 inh = qHTS Assay for Inhibitors of 15-hLO-2 (15-human lipoxygenase 2) | Polyunsaturated fatty acid lipoxygenase ALOX15B (Homo sapiens), O15296 | purified 15hLO-2, xylenol orange hydroperoxide absorbance | Potency, µM (top dose mostly 57.1 µM), inactives show at the top dose activity change, negative = inhibition, hits mostly inhibitors | actives 0.56% (n = 110,000) | AID 881, 2007; note: potency is the fitted concentration of half-maximal effect; nearly all actives have a fitted effect of over 60% in size
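Purified human 15hLO-2 (50 nM) preincubated 15 min with compound, then 45 uM arachidonic acid for 90 min at RT in 25 mM Hepes pH 7.5, 0.01% Triton X-100. Hydroperoxide detected by Fe-xylenol orange; 573/405 nm absorbance ratio.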
PNC assembly inh = High Content Assay for Compounds that inhibit the Assembly of the Perinucleolar Compartment | PC3M PTB-GFP, PNC prevalence imaging, 16 h; active compounds read low | activity change (PNC), negative = inhibition, % at 10 µM | actives 3.1% (n = 140,000) | AID 2417, 2010;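 active = readout at or below -70, meaning at least 70% loss of cells showing the perinucleolar compartment, a nuclear body marking cancer cells; inconclusive = readout between -30 and a set limit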;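 note: plate controls were DMSO wells for no effect and camptothecin positive control wells for full effect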
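Read-out is percentage of cells bearing a perinucleolar compartment, from automated 20x imaging of fixed, Hoechst-stained PC3M PTB-GFP cells. Cells were seeded 4 h, then exposed 16 h to compound (23 nl of library stock) in duplicate plates.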
* hit, by the source's call; ? = inconclusive; . = not tested or not shown; [ ] = another dose, or the depositor's remark. An excerpt weighted towards active compounds, which were near 3.2% of everything screened. Unless noted, calls come from the whole dose curve; as a rule, active = well fitted curve in the direction sought with a large enough effect; inconclusive = small, poorly fitted or top-dose-only effect, or another doubt; inactive = no such curve, though single readings can be large; an effect the other way counts as inactive or inconclusive. Unless noted, % is set by controls: 0 for no effect and ±100 for the full control effect.

SMILES	12-hLO inh	15-hLO-2 inh	PNC assembly inh
COCCOC(=O)c1[nH]c2c(c1C)C(=O)CC(c1ccc(F)cc1)C2 (stereo unspecified)	-2.0%	-1.6%	?
COc1ccccc1CN1CCCC2(CCN(C(=O)c3cc(C(F)(F)F)cc(C(F)(F)F)c3)CC2)C1	0.6%	11.6%	.
O=C(O)[C@H]1CCCNC1	2.9%	16.7%	.
COC(=O)C1=C(C)N(Cc2ccco2)C(=O)N[C@H]1c1ccc(Br)cc1	-0.1%	.	?
COc1ccccc1N1CCN(CC(O)c2ccc3cc[nH]c3c2)CC1 (stereo unspecified)	-19.9%	2.7%	11.9
Cc1cc(C)c(-c2csc(NC(=O)c3n[nH]c(=O)c4ccccc34)n2)c(C)c1	-2.1%	.	-89.3*
N#C/C(=C(\O)C(=O)O)c1ccc(-c2cccc3ccccc23)cc1	3.6%[11.4 µM]	-8.0%[11.4 µM]	.
Cc1ccc2nc(N/C(N)=N/S(=O)(=O)c3ccc([N+](=O)[O-])cc3)nc(C)c2c1	-1.6%	.	8.1
CCCCc1cc2c(c(NC(=O)CC)n1)c(=O)oc1ccccc12	-3.9%	1.1%	?
O=S(=O)(c1ccc(Cl)cc1)n1ccc2cccnc21	-3.1%	.	-100.0*
N#Cc1ccc(Oc2cccc(C(=O)O)c2)cc1C#N	-2.0%	-7.8%	5.9
Cc1ccc(NS(=O)(=O)c2cc(C(=O)O)ccc2Cl)cc1C	-0.6%	.	.
CCOC(=O)Nc1ccc2c(CN3C(=O)NC(CC)(CC)C3=O)cc(=O)oc2c1	-0.8%	12.9%	1.8
CCNC(=O)CON=C1c2ccccc2-c2ccccc21	-2.1%	.	9.3
CCC1CSC(Nc2ccc(C(=O)/C=C/c3ccc(Br)cc3)cc2)=N1 (stereo unspecified)	-0.4%	.	-102.9*
CCN(c1cccc(C)c1)S(=O)(=O)c1c(C)[nH]c(=O)[nH]c1=O	8.5%	3.8%	18.8
Cc1cc(=O)c2c(O)c(O)ccc2o1	-24.5%	-15.9%	-3.1
Cc1ccc(CCNC(=O)C2CCCN(S(=O)(=O)c3cccc4nsnc34)C2)cc1 (stereo unspecified)	-4.1%	-22.2%	?
CS(=O)(=O)N(Cc1ccccc1)c1ccc(C(=O)N2CCc3ccccc3C2)cc1	1.8%	10.9%	52.7
Cc1nc(NCc2ccccc2)c2nc(-c3ccccc3)n(CC(C)(C)CN(C)C)c2n1	0.8%	47.7%	.
CCOC(=O)C1=C(C)NC2=C(C(=O)CCC2)C1c1cn(Cc2ccc(Cl)cc2Cl)nc1-c1ccccc1 (stereo unspecified)	?	-11.1%	-21.2
CC(OC(=O)c1nn(C(C)C)c(=O)c2ccccc12)C(=O)Nc1ncc(Cl)cc1Cl (stereo unspecified)	-0.9%	.	20.9
CCOC(=O)c1c(C)nc2ccccc2c1C	-2.2%	4.1%	?
O=C(Oc1cccc2c(OC(=O)N3CCOCC3)cccc12)N1CCOCC1	-2.5%	-0.9%	-20.7
CC(C)c1ccc(S(=O)(=O)N2CCN(C(=S)NCc3ccco3)CC2)cc1	-12.7%	.	-14.5
SMILES	12-hLO inh	15-hLO-2 inh	PNC assembly inh
O=C(CCc1ccccc1)NC(NC(=S)Nc1cccc(Cl)c1)C(Cl)(Cl)Cl (stereo unspecified)	-0.8%	.	-118.9*
COc1cc(NC(=S)NC(=O)c2ccccc2F)ccc1NC(=O)c1ccco1	-1.9%	.	18.3
Cc1cccc(N2CCN(C(=O)C3CCN(c4nnc(-n5cccc5)s4)CC3)CC2C)c1 (stereo unspecified)	-1.0%	.	-112.2*
O=C(Nc1ccc(-c2noc(CCc3ccccc3)n2)cc1)c1ccco1	4.6%	6.3%	-89.3*
CNc1nc(-c2ccoc2)nc2ccccc12	.	5.9%	.
N#Cc1sc2nc3c(cc2c1N)CCCC3	-7.5%	.	22.6
COc1ccc(NC(=O)NCCN2C(=O)C3C4C=CC(C4)C3C2=O)cc1 (stereo unspecified)	-5.8%	.	-82.0*
C/C(=C\C(=O)c1ccccc1)Nc1ccc2c(c1)OCO2	-13.8%	.	46.2
Cc1ccc(/C=C/C(=O)NC(C)c2ccccc2)cc1 (stereo unspecified)	-4.2%	.	-9.4
O=C(NCc1cccnc1)C1c2ccccc2C(=O)N1C1CCCC1 (stereo unspecified)	4.8%	-2.8%	-108.4*
CCOC(=O)c1c(-c2cccc3ccccc23)csc1NC(=O)C1C2CCC(O2)C1C(=O)O (stereo unspecified)	2.9%	.	-4.0
CN(C)CC(C)(C)CNC(=O)c1ccc(Cc2nc3ccccc3[nH]2)cc1	-2.2%	.	.
Cc1cc(C(=O)Nc2nnc(C3CCCCC3)s2)no1	0.3%	-3.5%	-27.3
C/C(Cn1nnc([N+](=O)[O-])n1)=N\NC(=O)c1ccc(C)cc1	1.7%	.	-109.0*
O=C(NCc1ccco1)c1cccc(S(=O)(=O)N2CCOCC2)c1	0.2%	-1.1%	?
O=C(N1CCCCC1)C1(c2ccccc2)CCOCC1	-4.8%	-0.3%	-12.0
CCCCCCCC/C=C\C/C=C\C/C=C\CCCC(=O)NCCO	1.4%	.	.
Cc1csc(NC(=O)C(CC(C)C)NS(=O)(=O)c2ccc3c(c2)oc(=O)n3C)n1 (stereo unspecified)	0.4%	3.1%	-81.7*
CCCCCC[C@@H]([C@H](C)O)n1cnc2c(N)ncnc21	-4.6%	-2.3%	.
O=C(CSCc1c(Cl)cccc1Cl)Nc1ccc2c(c1)OCCO2	-2.8%	.	-83.4*
O=c1c(-c2ccccc2)nc2cncnc2n1Cc1ccccc1	.	11.3%	.
COC(=O)[C@@H]1C[C@H]1[C@@H](NC(=O)c1cnccn1)c1ccccc1	1.9%	-5.1%	.
COC(=O)CCC(=O)OC1(C)C(=O)C=C2C=C(C3CC3)N(c3ccc(OC)cc3)C=C2C1=O (stereo unspecified)	-1.2%[11.4 µM]	.	.
O=C(CCC(=O)N(CC(=O)NC1CCCC1)Cc1ccc2c(c1)OCO2)Nc1ccccn1	3.1%	-2.5%	-94.0*
CSc1nc2ccccc2cc1/C=C(\C#N)c1cccc(Cl)c1	-3.5%	-2.5%	27.4
SMILES	12-hLO inh	15-hLO-2 inh	PNC assembly inh
Cn1c(=O)[nH]c(=O)c2c1nc(CN1CCN(c3ccc(F)cc3)CC1)n2CCCc1ccccc1	8.1%	.	130.6
O=C(COc1ccccc1)NCC(=O)N/N=C/c1ccco1	-5.1%	.	-121.5*
CC1=NN(c2ccccc2)C(=O)/C1=C/c1c(O)n(-c2ccc(F)c(Cl)c2)[nH]c1=O	-6.0%	.	-116.4*
COc1ccc(C(=O)Cc2ccccc2)cc1OC	0.7%	.	-83.9*
Nc1cc(Br)c(N)c(Br)c1	-2.0%	-23.9%	-93.3*
CS(=O)(=O)N(CC(=O)O)c1ccccc1	0.0%	.	.
C[C@]12CC[C@H]3c4ccc(O)cc4CC[C@@H]3[C@H]1CC[C@@H]2OC(=O)CCC1CCCC1	-5.8%[11.4 µM]	-5.7%[11.4 µM]	.
O=C1CC(N2CCC(O)CC2)C(=O)N1c1ccc(Br)cc1 (stereo unspecified)	-16.9%	-8.4%	10.8
Brc1ccc(-c2noc(COc3ccc4c(c3)CCC4)n2)o1	-12.6%	-15.3%	-80.3*
COCCOC(=O)c1[nH]c2c(c1C)C(=O)CC(c1ccco1)C2 (stereo unspecified)	-6.6%	-14.8%	-95.0*
Cc1ccc(S(=O)(=O)Cn2nnnc2C(CC(C)C)N2CCN(c3ccc(F)cc3)CC2)cc1 (stereo unspecified)	-2.3%	6.5%	-114.9*
